27 compounds from PubChem BioAssay (NCATS) can be followed below.

Molecules are shown by their SMILES. “And” between values parts separate entries of the source, which are not always exact repeats. Equal entries are not always repeated. Records with an inconclusive call do not appear. The source made the active and inactive calls. Unless noted, calls follow the shape of the full dose curve.

The nature of test [1]: qHTS Assay for Lipid Storage Modulators (AID 1519). As to activity change, negative = inhibition: % is scaled to controls: 0 for no effect and ±100 for the full control effect. The settings on record: Drosophila S3 cells, BODIPY lipid droplet/cell ratio, laser cytometry, cells loaded with oleic acid; for activity change, negative = inhibition: at 57.5 µM (top of the series). In short, it runs like this: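 Cells seeded at 5,000 per well were treated with compounds over a concentration series and loaded with oleic acid (400 uM, as added). Lipid droplet fluorescence (488 nm excitation, 500-530 nm channel) was read by laser-scanning cytometry and normalized to 20 uM Triacsin C.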
Background: Quantitative high-throughput screening tests each substance at several concentrations.

Test [2] can be described thus: Validation screen for inhibitors of Lassa infection (AID 463096). Also: potency is read from the fitted curve at half-maximal effect. As to activity change, negative = inhibition: % is scaled to controls: 0 for no effect and ±100 for the full control effect.
A short description of test [3]: Inducers of the Endoplasmic Reticulum Stress Response (ERSR) in human glioma: Validation (AID 504836; active = well fitted curve in the direction sought with a large enough effect; an effect the other way counts as inactive or inconclusive; also: 0% is about no effect). In short, it runs like this: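 Stably transfected U87-MG human glioma cells carrying a GRP78-based luminescent sensor were seeded at 1000 cells/well, pin-dosed with compounds and incubated 16 h. Luciferase reagent was then added, and end-point luminescence was read after 10 min at room temperature.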

Test [4] can be described thus: qHTS for Inhibitors of the Functional Ribonucleoprotein Complex (vRNP) of Lassa (LASV) Arenavirus: LASV Primary Screen - GLuc reporter signal (AID 1347082; calls by dose curve; tested in HEK293 reporter line; also: nearly all actives have a fitted effect of over 60% in size; also: potency is read from the fitted curve at half-maximal effect; as to activity change, negative = inhibition: % is scaled to controls: 0 for no effect and ±100 for the full control effect).
Test [5] is described as follows: qHTS for Inhibitors of the Functional Ribonucleoprotein Complex (vRNP) of Lymphocytic Choriomeningitis Arenaviruses (LCMV): Viability assay - alamar blue signal for LCMV Primary Screen (AID 1347085; calls by dose curve; tested in HEK293 reporter line; also: nearly all actives have a fitted effect of over 80% in size; also: potency is read from the fitted curve at half-maximal effect).
Test [6] addresses Nucleoprotein (Lymphocytic choriomeningitis virus (strain Armstrong)) (UniProt P09992). Put plainly: qHTS for Inhibitors of the Functional Ribonucleoprotein Complex (vRNP) of Lymphocytic Choriomeningitis Arenaviruses (LCMV): LCMV Primary Screen - GLuc reporter signal (AID 1347086). Also: nearly all actives have a fitted effect of over 70% in size. Also: potency is read from the fitted curve at half-maximal effect. As to activity change, negative = inhibition: % is scaled to controls: 0 for no effect and ±100 for the full control effect.
The nature of test [7]: Cytotoxicity counterscreen for inhibitors of SARS-CoV-2 cell entry (AID 1645845). Also: nearly all actives have a fitted effect of over 50% in size. Also: potency is read from the fitted curve at half-maximal effect. A digest of the protocol:
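Expi293F/hACE2 cells seeded overnight; cpd pin-transferred in DMSO, 1 h preincubation, + media, 48 h 37 C 5% CO2; ATPLite 1step luminescence; normalized to cells and no cells.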
For orientation: The purpose of a counterscreen is to sort out artefacts and off-target activity.

Test [8] can be described thus: Primary qHTS to identify inhibitors of SARS-CoV-2 cell entry (AID 1645846). Also: nearly all actives have a fitted effect of over 45% in size. Also: potency is read from the fitted curve at half-maximal effect. The settings on record: activity change, negative = inhibition: at 57.1 µM (top of the series) unless noted. A digest of the protocol: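 Data are normalized to wells receiving SARS-CoV-2-S pseudoparticles and those given bald particles. Entry signal was luciferase luminescence in stable hACE2 Expi293F cells, 48 hr post-infection, after 1 hr compound pretreatment.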

Test [9] concerns the target Alpha-galactosidase (Coffea arabica) (UniProt Q42656). The experiment in a line: Counterscreen for Glucocerebrosidase Inhibitors: qHTS Assay for Coffee Bean alpha-Galactosidase at pH 4.5 (AID 957; active = well fitted curve in the direction sought with a large enough effect; an effect the other way counts as inactive or inconclusive;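 also: plate controls were enzyme alone for no effect and no enzyme for full effect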). In short, it runs like this:
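Green coffee bean enzyme (2 nM final) was incubated with compounds (0.7 nM to 77 uM) and 4-methylumbelliferyl alpha-D-galactopyranoside (80 uM final) in 50 mM citric acid, 0.005% Tween-20, pH 4.5, 20 min at room temperature; AC50 from Hill fits.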

The target is the same in test [10]. The experiment in a line: Counterscreen for Glucocerebrosidase Inhibitors: qHTS Assay for Coffee Bean alpha-Galactosidase at pH 5.9 (AID 998; active = well fitted curve in the direction sought with a large enough effect; an effect the other way counts as inactive or inconclusive;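 also: plate controls were uninhibited enzyme for no effect and no-enzyme basal signal for full effect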). In short, it runs like this: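 Green coffee bean enzyme (2 nM final) was incubated with compounds (0.7 nM–77 uM) and 4-methylumbelliferyl alpha-D-galactopyranoside (80 uM) in citrate buffer pH 5.9, 20 min at room temperature. High-pH stop; fluorescence 365/440 nm; AC50 from Hill fits.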

A short description of test [11]: Primary qHTS for inhibitors of SARS-S pseudo-typed particle cell entry (AID 1479145). Also: nearly all actives have a fitted effect of over 45% in size. Also: potency is read from the fitted curve at half-maximal effect.
The nature of test [12]: Primary qHTS for Huh7 cytotoxicity: counterscreen for inhibitors of MERS-S pseudotyped particle cell entry (AID 1479147). The settings on record: outcome: dose series up to 57.1 µM unless noted.
Test [13] is described as follows: Primary qHTS for Vero E6 cytotoxicity: counterscreen for inhibitors of SARS-S pseudo-typed particle cell entry (AID 1479150). The settings on record: outcome: dose series up to 57.1 µM unless noted.
Test [14] can be described thus: VSVG counterscreen qHTS to identify inhibitors of SARS-CoV-2 cell entry (AID 1645847). Also: potency is read from the fitted curve at half-maximal effect; nearly all actives have a fitted effect of over 65% in size. In short, it runs like this: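 Counterscreen using VSV-G (not spike) pseudotyped MLV particles on ACE2-expressing Expi293F cells after 1 h compound preincubation; infection ran 48 h at 37 °C. Data normalized to VSV-G PP and bald-PP wells.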
Test [15] is described as follows: qHTS profiling of the MIPE4 collection as inhibitors of Plasmodium falciparum (3D7) proliferation (AID 743344; call rule not given here;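 also: scaled between DMSO vehicle wells and 0.29 µM artemisinin as full inhibition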). The settings on record: P. falciparum 3D7 in erythrocytes, SYBR Green DNA fluorescence, 72 h; at 28.5 µM (top of the series) unless noted. In short, it runs like this: (§1)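 Erythrocytes infected with P. falciparum (0.3% parasitemia, 2.5% hematocrit) incubated with compounds 72 h at 37 C, 5% CO2. Lysis with saponin/Triton buffer containing SYBR Green I, overnight at room temperature in the dark; DNA fluorescence (485/535 nm) normalised to 0.29 uM artemisinin and DMSO.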

Test [16] can be described thus: qHTS profiling of the MIPE4 collection as inhibitors of Plasmodium falciparum (DD2) proliferation (AID 743345; call rule not given here). The settings on record: P. falciparum Dd2 in erythrocytes, SYBR Green DNA, 72 h; at 28.5 µM (top of the series) unless noted. A digest of the protocol:
as §1

Test [17] is described as follows: Primary qHTS for inhibitors of MERS-S pseudo-typed particle cell entry (AID 1479149). Also: nearly all actives have a fitted effect of over 60% in size.
A short description of test [18]: Confirmatory qHTS to identify inhibitors of SARS-CoV-2 cell entry (AID 1645844). Also: potency is read from the fitted curve at half-maximal effect; nearly all actives have a fitted effect of over 45% in size. In short, it runs like this:
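HEK293-ACE2 cells (Expi293F stably expressing human ACE2) were pretreated with compounds for 1 hr at 37C, then infected with MLV-based particles carrying Wuhan-Hu-1 spike (C-terminal 19-aa truncation). Luciferase luminescence read after 48 hr; normalized to spike PP (100%) and bald PP (0%).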

Where [19] appears, read: measured here: cell count channel max response.
Where [20] appears, read: measured here: lipid channel max response.

Alpha-galactosidase (Coffea arabica), sequence (Q42656 whole entry, looked up): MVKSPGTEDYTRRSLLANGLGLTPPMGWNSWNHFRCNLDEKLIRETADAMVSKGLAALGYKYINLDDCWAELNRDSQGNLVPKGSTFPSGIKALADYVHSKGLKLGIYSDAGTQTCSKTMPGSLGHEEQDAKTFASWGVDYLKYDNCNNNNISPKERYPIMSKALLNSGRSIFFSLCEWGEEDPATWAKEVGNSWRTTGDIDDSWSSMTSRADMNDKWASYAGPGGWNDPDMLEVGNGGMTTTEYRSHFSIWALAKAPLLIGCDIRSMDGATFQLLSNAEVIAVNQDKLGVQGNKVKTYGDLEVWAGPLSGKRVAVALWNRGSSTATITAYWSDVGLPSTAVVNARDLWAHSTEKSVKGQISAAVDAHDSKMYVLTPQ
Nucleoprotein (Lymphocytic choriomeningitis virus (strain Armstrong)), sequence (P09992 whole entry, looked up): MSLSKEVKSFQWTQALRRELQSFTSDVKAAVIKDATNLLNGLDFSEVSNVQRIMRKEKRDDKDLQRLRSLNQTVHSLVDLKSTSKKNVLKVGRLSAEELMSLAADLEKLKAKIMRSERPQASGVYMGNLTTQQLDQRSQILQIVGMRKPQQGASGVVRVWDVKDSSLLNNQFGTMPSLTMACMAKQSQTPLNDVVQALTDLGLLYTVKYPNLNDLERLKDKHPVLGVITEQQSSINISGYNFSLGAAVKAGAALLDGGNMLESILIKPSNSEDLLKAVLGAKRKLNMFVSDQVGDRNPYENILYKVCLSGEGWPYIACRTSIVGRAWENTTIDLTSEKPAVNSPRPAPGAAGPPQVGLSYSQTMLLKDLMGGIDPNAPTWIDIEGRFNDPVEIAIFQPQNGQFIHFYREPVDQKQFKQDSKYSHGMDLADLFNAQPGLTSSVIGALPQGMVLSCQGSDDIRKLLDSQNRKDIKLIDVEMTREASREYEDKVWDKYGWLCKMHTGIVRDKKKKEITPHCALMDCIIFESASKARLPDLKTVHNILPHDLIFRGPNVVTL

`O=C1OC(=O)C2C3CCC(O3)C12` (configuration not stated): the activity change, negative = inhibition in [1] is 0.66% (inactive) and -7.44% (inactive). For the same compound, the max response in test [1] (setting [19]) was -1.46% and -29.7%; in test [1] (setting [20]), 1.23% and -36.1%. Also, the Potency entry in test [2] and in [4] was “inactive” throughout. Further, the compound was called inactive in test [3]. The Potency in test [5] was 12.6 µM (active).
With `CCn1c(C(=O)N(C2CC2)C2CC2)cc2c3c(ncn3C)c(Nc3cc(C)n(C)n3)nc21`, the Potency entry in test [4], in [5], in [6] and in test [7] was “inactive” in each case. Further, in test [8], the activity change, negative = inhibition is -14.3%.
On to `NC(=Nc1ccccc1)NC(=O)c1nc(Cl)c(N)nc1N`, for which the call in test [9], in [10] and in test [3] was inactive. In addition, the Potency entry in test [4], in test [5] and in [6] was “inactive” in each case.
Take `CC(=O)O[C@@]12CO[C@@H]1C[C@H](O)[C@@]1(C)C(=O)[C@H](O)C3=C(C)[C@@H](OC(=O)[C@H](O)[C@@H](NC(=O)c4ccccc4)c4ccccc4)C[C@@](O)([C@@H](OC(=O)c4ccccc4)C12)C3(C)C` (some centres not stated): the Potency entry in [4] and in test [6] was “inactive” throughout.
Turning to `NC(N)=Nc1nc(CSCCC(N)=NS(N)(=O)=O)cs1`, the Potency entry in test [4] and in test [6] was “inactive” each time.
Regarding `O=C1CSC(=O)N1C(CCc1ccncc1)COc1ccc(-c2cccc([N+](=O)[O-])c2)cc1` (configuration not stated), the Potency in test [4] is 17.2 µM (active); in test [6], 7.69 µM (active).
In the case of `CC(C)(C)NC(=O)Nc1cccc(Nc2ncc(F)c(NC(C)(C)CO)n2)c1`, the Potency result in test [4] and in test [6] was “inactive” throughout.
For the compound `C=CC(=O)Nc1cccc(Sc2nc(Nc3ccc(N4CCN(C)CC4)cc3)ncc2Cl)c1`, the Potency result in test [4], in test [5] and in test [6] was “inactive” throughout. In addition, the results for the Potency in test [7] and in test [8] were 8.91 µM (active) and 3.98 µM (active), respectively.
On to `COc1cc(OC)c(NC(=O)Nc2cc(C)on2)cc1Cl`, for which the Potency result in test [4], in [5] and in test [6] was “inactive” in each case. In addition, the activity change, negative = inhibition in [8] is -15.8%.
Regarding `O=C1NCc2c1c1c3ccccc3[nH]c1c1[nH]c3ccccc3c21`, the Potency entry in test [4] and in test [6] was “inactive” in each case.
Turning to `C[C@H]1C/C=C/[C@@H]2[C@@H]3O[C@]3(C)[C@@H](C)[C@H]3[C@H](Cc4ccccc4)NC(=O)[C@]32OC(=O)O/C=C/[C@](C)(O)C1=O`, the Potency result in [4] and in test [6] was “inactive” throughout.
Take `CCC[C@H]1NC(=O)[C@H](C)N(C)C(=O)C(C)(C)C(=O)C(C)NC(=O)[C@H](Cc2ccc(OC)cc2)N(C)C(=O)[C@H](C(C)C)N(C)C(=O)CNC(=O)[C@H](CC(C)C)N(C)C(=O)CNC(=O)[C@H]([C@@H](C)CC)OC(=O)[C@H]1C` (some centres not stated): the Potency result in test [4] and in test [6] was “inactive” in each case.
With `Cc1ccc(S(=O)(=O)N[C@@H](Cc2ccccc2)C(=O)CCl)cc1`, the call in test [9], in [10] and in test [3] was inactive. Besides, the Potency in test [2] was 7.08 µM (active). In addition, the Potency entry in test [4], in [5], in test [6] and in [7] was “inactive” in each case.
For `CC(C)NC[C@@H](O)c1ccc(O)c(O)c1`, in test [3], the compound was called inactive. Besides, the Potency entry in test [4], in [5] and in test [6] was “inactive” each time.
For the compound `COc1ccc(NC(=O)/C=C/c2ccc(Cl)cc2)cc1`, the Potency entry in test [4] and in test [6] was “inactive” in each case.
In the case of `COc1cc2nccc(Oc3ccc(NC(=O)NC4CC4)c(Cl)c3)c2cc1C(N)=O`, in test [4], the Potency entry is “inactive”. Further, the Potency is 19.3 µM (active) in test [5], 3.55 µM (active) in test [11] and 19.2 µM (active) in [14]. For the same compound, the compound was classed as inactive in test [12] and in [13]. Moreover, in [8], the activity change, negative = inhibition was -21.3%.
Consider `CCCC(=O)NCCc1c2n(c3ccc(OC)cc13)CCCc1ccccc1-2`, for which the result in [9] and in test [10] was inactive. For the same compound, the Potency result in [2], in test [4] and in test [5] was “inactive” in each case.
Take `CNC(=O)[C@H](Cc1ccccc1)NC(=O)[C@H](CC(C)C)[C@H](CSc1cccs1)C(=O)NO`: the Potency entry in test [4], in test [6] and in test [7] was “inactive” throughout. Also, the activity change, negative = inhibition in test [8] was -35.2%.
As to `COc1cc(OC)c2c(c1Cl)O[C@@]1(C2=O)[C@H](C)CC(=O)C[C@@H]1OC`, the Potency entry in [4] and in test [6] was “inactive” throughout.
Turning to `CN1CCCN(C(=O)c2cccc(-c3ccc(C=C4C(=O)Nc5ccc(Cl)cc54)o3)c2)CC1`, the Potency result in test [4] and in [6] was “inactive” in each case.
On to `COc1cc(C=CC(=O)O)ccc1O`, for which the Potency result in test [4] and in [6] was “inactive” in each case.
`Brc1c(Br)c(Br)c2[nH]cnc2c1Br`: in test [3], the result was inactive. The Potency entry in test [4] and in test [6] was “inactive” each time.
`CC(C(=O)O)c1ccc(-c2ccccc2)c(F)c1` (configuration not stated): the activity change, negative = inhibition in [1] was 7.18% (inactive); in [8], -16.8%. Besides, the max response in test [1] (setting [19]) came out at 15.4%; in test [1] (setting [20]), 28.2%. The same compound showed a parasite growth, % of DMSO control in test [15] of 86.5%. For the same compound, the parasite growth remaining, % of DMSO control (lower = more inhibition) in [16] is 95.5%. For the same compound, the Potency result in test [4], in test [11], in test [17], in test [7] and in test [8] was “inactive” in each case. Also, the compound was classed as inactive in [12] and in test [13].
`C[C@@H](N)c1ccc(C(=O)Nc2ccnc3[nH]ccc23)cc1`: the Potency result in test [4] and in test [6] was “inactive” in each case. In test [8], the activity change, negative = inhibition was -95.9%.
On to `O=C(NOCC(O)CO)c1cc(Br)c(F)c(F)c1Nc1ccc(I)cc1F` (configuration not stated), for which the Potency result in test [4], in [6] and in test [7] was “inactive” in each case. In addition, in [8], the activity change, negative = inhibition is -16.5%.
For the compound `CNC(=O)[C@H](CC1=CN=C2C=CCC=C12)NC(=O)[C@@H](CC(=O)NO)CC(C)C`, the results for the Potency in test [4] and in [6] were 15.3 µM (active) and 3.43 µM (active), respectively.
`CC(=O)O[C@H]1C(=O)[C@@]2(C)C([C@H](OC(=O)c3ccccc3)[C@]3(O)C[C@H](OC(=O)[C@H](O)[C@@H](NC(=O)c4ccccc4)c4ccccc4)C(C)=C1C3(C)C)[C@]1(OC(C)=O)CO[C@@H]1C[C@@H]2O` (some centres not stated): the Potency entry in test [2], in test [4], in [6], in [17] and in test [7] was “inactive” throughout. Moreover, the result in [3], in test [12] and in test [13] was inactive. Besides, the Potency in test [18] was 0.0429 µM (active). In addition, the activity change, negative = inhibition in test [8] is -37.1% and -87.7%.
